In PubChem BioAssay AID2546 (National Center for Advancing Translational Sciences (NCATS), 2010):
About 11,000 (3.5%) of roughly 310,000 compounds were called active. Another 8% or so got no clear call; they are omitted. Shown is part of a subset that was picked to be rich in actives. Values without a mark were called inactive. Calls come from the whole dose curve; as a rule, active = well fitted inhibition curve with a large enough effect; inconclusive = small, poorly fitted or top-dose-only effect, or effect the other way; inactive = flat fitted curve, though single readings scatter.

Assay: VP16 counterscreen qHTS for inhibitors of ROR gamma transcriptional activity;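 note: Gal4-VP16 expression switched on by copper sulfate through the metallothionein promoter; nearly all actives have a fitted effect of over 50% in size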
Conditions: Drosophila S2 Gal4-VP16 UAS-luciferase, luminescence, 20 h; series mostly up to 53.6 µM; activity, negative = inhibition: at the top concentration
From the text: NIH Molecular Libraries Probe Production Network [MLPCN]
NIH Chemical Genomics Center [NCGC]
Assay Provider: Dan Littman, New York University
The retinoic acid-related orphan receptor (ROR) gamma is a transcription factor that has a central role in the differentiation of Th17 cells, a subset of T helper cells that secrete the inflammatory cytokines IL-17, IL-17F, and IL-22. Th17 cells have been implicated in graft versus host disease, autoimmune disease and asthma. ROR gamma is induced in naive T helper cells in the presence of TGF-beta combined with IL-6, IL-21, or IL-23, and thereafter directs the expression of the Th17 lineage cytokines. To identify nonspecific inhibitors, a Drosophila Schneider cell line was stably transfected with two vectors: a gene expressing a fusion of the Gal4 DNA binding domain and VP16 transactivation domain under the control of the metallothionine promoter and a Photinus luciferase reporter regulated by the Gal4 binding site enhancer, UAS. […] Small molecule inhibitors that inhibit components common to the RORgt and VP16 assays, such as the Gal4 DNA binding domain or the UAS luciferase reporter, will be active in both assays and thus scored as nonspecific.
For screening, 600 cells in 4 uL/well were dispensed into white solid 1536-well plates (Grenier) using a solenoid-based dispenser. Following transfer of 23 nL compound or DMSO vehicle by a pin tool, the plates were incubated 1 hr at ambient temperature, and 1 uL/well copper sulfate (700 uM final concentration) was added. The plates were centrifuged 15 s at 1000 RPM and incubated 20 hr at ambient temperature. After addition of 1.5 uL Photinus luciferase detection reagent, the plates were incubated 10 min at ambient temperature and then read by a ViewLux (Perkin Elmer) to detect luminescence.
% is set by controls: 0 for no effect and ±100 for the full control effect; potency is the fitted concentration of half-maximal effect.

Point of comparison: `CCC(=O)c1ccc(OCC(=O)Nc2ccc3nc(C)sc3c2)cc1`, “activity, negative = inhibition” value -0.0332%. Against it:
- Fc1cccc2ncnc(OCc3ccccc3)c12 — higher, 6.7%
- Cc1occc(=O)c1OCc1ccc(F)cc1 — higher, 10.2%
- O=C(CCc1nnc2ccc(NCc3ccccc3Cl)nn12)NCC1CCN(C2CCCC2)C1 (stereo not drawn) — higher, 0.0006%
- COC(=O)c1ccc(N2CCOCC2)c(NC(=O)c2ccc3c(c2)OCCO3)c1 — higher, 2.79%
- COc1ccc(NC(=O)CCCNC(=O)Cn2cnc3sc4c(c3c2=O)CCCC4)cc1OC — lower, -15.7%
- COc1ccc(NC(=O)CCNC(=O)Cn2cnc3sc4c(c3c2=O)CCCC4)cc1OC — lower, -3.23%
- CNC(=O)C1CCN(S(=O)(=O)c2c(C)noc2/C=C/c2cccc(C)c2)CC1 — higher, 4.05%
- O=C(Cc1ccccc1F)NC1CCSc2ccccc21 (stereo not drawn) — lower, -6.64%
- COc1ccc2nc(Nc3nc(-c4ccncc4)cs3)sc2c1 — higher, 20.5%
- COc1ccc2nc(NC(=O)NC3CCCCC3)sc2c1 — lower, -13.1%
- CCOc1ccc2nc(NC(=O)CSc3nc4c(c(=O)n(C)c(=O)n4C)n3CC)sc2c1 — lower, -0.859%
- O=C(Nc1cccc(-c2cscn2)c1)C1CCN(Cc2ccsc2)CC1 — lower, -12.3%
- CCc1cccc(CC)c1NC(=S)Nc1ccc2cn[nH]c2c1 — lower, -6.5%
- Cc1cc2cc(CNC(=O)c3ccc(S(=O)(=O)N4CCOCC4)cc3)ccc2[nH]1 — higher, 0.527%
- Cc1cc(Cl)ccc1C(=O)C1CCCN(C(=O)c2nonc2C)C1 (stereo not drawn) — lower, -0.528%
- Nc1nc(-c2ccccc2)cc(-c2ccccc2)n1 — higher, 27.7%
- CC(=O)Nc1ccc(NC(=O)C(C)OC(=O)c2ccccc2C(=O)c2ccc(Cl)c([N+](=O)[O-])c2)cc1 (stereo not drawn) — lower, -19.4%
- COC(=O)c1cc(NC(=O)Cc2ccccc2[N+](=O)[O-])ccc1Cl — lower, -2.17%
- Cc1ccccc1OCC(=O)Nc1nnc(S(=O)(=O)N2CCCC2)s1 — lower, -0.118%
- Cc1nc2sc(C(c3ccco3)N3CCOCC3)c(O)n2n1 (stereo not drawn) — lower, -7.3%
- OC(COc1ccc2ccccc2c1)CN1CCOCC1 (stereo not drawn) — lower, -12.1%
- COC(=O)c1ccc2c(C(C)(C)O)c(C(C)(C)O)[nH]c2c1 — higher, 4.95%
- O=C(NCCNc1ccc([N+](=O)[O-])cc1Cl)c1ccccc1F — higher, 2.95%
- O=C(Nc1cccc(Cl)c1N1CCOCC1)c1cccnc1 — higher, 6.12%
- COC(=O)c1cc(NC(=O)c2cccnc2)ccc1N1CCOCC1 — higher, 3.64%
- COc1cccc(CNC(=O)CCCC(=O)Nc2cccc([N+](=O)[O-])c2)c1 — lower, -1.57%
- N#CNC1=NCN(CCc2ccccc2)CN1 — higher, 7.1%
- S=C1SCN(CCN2CCOCC2)CN1Cc1ccccc1 — lower, -3.69%
- COc1ccc(S(=O)(=O)N(CC(=O)N/N=C/c2ccccc2C(=O)O)c2ccccc2OC)cc1 — lower, -5.97%
- COc1ccccc1NC(=O)CN(c1ccccc1OC)S(=O)(=O)c1ccccc1 — lower, -0.747%
- COc1cc(OC)c(OC)cc1/C=N/Nc1ncnc2c1[nH]c1ccc(C)cc12 — lower, -5.33%
- CC(C)OCCCNC(=O)c1cc(Sc2ccc(F)cc2)nc2ccccc12 — lower, -8.81%
- COC1=C(N2CCOCC2)C(=O)c2ccccc2C1=O — higher, 9.12%
- COC(=O)C(C)Oc1ccc2c(c1)O/C(=C\c1cccc(Br)c1)C2=O (stereo not drawn) — lower, -2.72%
- CCCS(=O)(=O)N1CCN=C1SCc1cccc(F)c1 — lower, -4.15%
- COc1ccc(-c2noc(CNC(=O)C(C)Oc3ccccc3)n2)cc1 (stereo not drawn) — higher, 0.666%
- COc1ccc2[nH]c3nc(SCC(=O)NC4CC4)nnc3c2c1 — lower, -4.94%
- COc1ccc(C(=O)Nc2ncc3c(n2)-c2ccccc2CC3)cc1 — lower, -1.61%
- CC(=O)Nc1cccc(NC(=O)c2c(-c3ccccc3)noc2C)c1 — higher, 1.1%
- Cc1onc(-c2ccccc2)c1C(=O)N=C(N)c1ccc(Cl)cc1 — higher, 2.19%
- Cc1onc(-c2ccccc2)c1C(=O)Nc1ccccc1C#N — lower, -0.818%
- Cc1ccc(CNC(=O)c2c(-c3ccccc3)noc2C)cc1 — higher, 2.32%
- CC(C)c1ccc(S(=O)(=O)NC2CCCC2)cc1 — lower, -5.01%
- COc1ccc(CN2CC(C(=O)NCCc3ccc(Cl)cc3)CC2=O)cc1 (stereo not drawn) — lower, -9.08%
- Cc1ccc(Oc2ccc(N)cc2)cc1 — lower, -9.31%
- Nc1ccc(Oc2ccc(Cl)cc2)cc1 — higher, 3.52%
- CC1=C(C(=O)NC2CC(C)(C)Cc3c2cnn3-c2ccc(C)cc2)OCCO1 (stereo not drawn) — lower, -4.61%
- CCS(=O)(=O)N1Cc2ccccc2CC1C(=O)Nc1ccc(OC)cc1OC (stereo not drawn) — lower, -9.75%
- NS(=O)(=O)c1ccc2nc(NC(=O)CS(=O)(=O)c3ccc(F)cc3)sc2c1 — lower, -1.43%
- O=c1c2cc([N+](=O)[O-])ccc2nc2n1CCC2 — lower, -7.99%

With `Cc1nc2ccccc2cc1OCc1ccc(F)cc1` the Potency was 6.31 µM (active).
In the case of `COc1ccc(/C=N/Nc2ncnc3sc4c(c23)CCCC4)cc1O`, the Potency was 4.47 µM (active).
With `COc1ccc2nc(Nc3nc4ccc(NC(C)=O)cc4s3)sc2c1` the Potency was 7.08 µM (active).
With `CCOc1ccc2nc(Nc3nc4ccc(NC(C)=O)cc4s3)sc2c1` the Potency was 7.08 µM (active).
In the case of `CCc1cccc(CC)c1NC(=S)NCc1ccc2[nH]c(C)cc2c1`, the Potency was 11.2 µM (active).
With `N#Cc1cccc(NC(=O)COC(=O)c2ccccc2C(=O)c2ccc(Cl)c([N+](=O)[O-])c2)c1` the Potency was 7.08 µM (active).
For `Oc1c(C(c2ccccn2)N2CCOCC2)ccc2cccnc12` (stereo not drawn), the Potency was 2.82 µM (active).
For `O=C(Nc1ccc(N2CCN(C(=O)c3ccccc3)CC2)c(Cl)c1)c1cccnc1`, the Potency was 17.8 µM (active).
With `CCCN1CNC(=S)N(CCc2ccccc2)C1` the Potency was 3.16 µM (active).
For `COc1ccccc1N(CC(=O)N/N=C(\C)c1ccccc1O)S(=O)(=O)c1ccc(C)cc1`, the Potency was 0.708 µM (active).
With `CC(C)OCCCNc1ncnc2c1[nH]c1ccc(F)cc12` the Potency was 2.82 µM (active).
In the case of `COCCN(CCOC)S(=O)(=O)c1ccc(C(=O)Nc2nc3c(s2)CCc2ccccc2-3)cc1`, the Potency was 12.6 µM (active).
With `Cc1onc(-c2ccccc2)c1C(=O)NNC(=S)NC(=O)c1ccc(F)cc1` the Potency was 2 µM (active).
With `COc1ccc(C(=O)NC(=S)NNC(=O)c2c(-c3ccccc3)noc2C)cc1` the Potency was 5.62 µM (active).
For `CC(C)(C)c1ccc(Oc2ccc(N)cc2)cc1`, the Potency was 7.08 µM (active).
In the case of `CCS(=O)(=O)N1Cc2ccccc2CC1C(=O)Nc1nc2ccc(F)cc2s1` (stereo not drawn), the Potency was 11.2 µM (active).

With `COCCN(CC(=O)Nc1ccccc1C)S(=O)(=O)c1ccc(S(=O)(=O)N2CCCC2)cc1` the activity, negative = inhibition was -1.46% [at 0.365 µM].
